# Shown are actives, neighbours in structure and some others; about 1.1% of the full set was active somewhere.
# bovine MsrA act = bovine MsrA enzyme activators, primary screen, biochemical, absorbance, HTS; Methionine sulfoxide reductase A (Bos taurus); purified bovine MsrA, absorbance read-out; activation, % at 10.6 µM; actives 0.3% (n = 360,000); AID 602163, 2012; in the data active means activation above about 7.5%
# MsrA inhibitor = bovine MsrA enzyme inhibitors, primary screen, biochemical, absorbance, HTS | Methionine sulfoxide reductase A (Bos taurus) | purified bovine MsrA, absorbance read-out | inhibition, % at 15.5 µM | actives 0.75% (n = 360,000) | AID 651718, 2012
# PKA-R1A activ = activators of PKA-R1A holoenzyme, primary screen, biochemical, fluorescence polarization, Cy5-IP20, bovine R1A, mouse PKAc; PKA-R1A dissociation; scaled: DMSO 0%, 113 µM cGMP 100%; actives 0.083% (n = 340,000); activation, % at 11.4 µM;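 active means percent activation above the mean of all tested compounds plus 3 SD, cut at about 19% in these data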;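 further: higher means more PKAc released from R1A so a rise in polarization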
# PKA-R2B activ = activators of PKA-R2B holoenzyme, primary screen, biochemical, fluorescence polarization, Cy5-IP20, human. cAMP-dependent protein kinase catalytic subunit beta (Homo sapiens) + cAMP-dependent …. PKA-R2B holoenzyme dissociation; R2B truncated from residue 108, S112A mutant; 0% DMSO only, 100% 113 µM cGMP. activation, % at 11.4 µM. actives 0.079% (n = 340,000);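 active means activation above a cutoff set at the mean over all compounds plus 3 SD, cut at about 18% in these data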;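 further: higher means more holoenzyme dissociation and a rise in polarization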
# Target sequence (P31323 whole entry, looked up, other chains not shown, the tested form may be a part): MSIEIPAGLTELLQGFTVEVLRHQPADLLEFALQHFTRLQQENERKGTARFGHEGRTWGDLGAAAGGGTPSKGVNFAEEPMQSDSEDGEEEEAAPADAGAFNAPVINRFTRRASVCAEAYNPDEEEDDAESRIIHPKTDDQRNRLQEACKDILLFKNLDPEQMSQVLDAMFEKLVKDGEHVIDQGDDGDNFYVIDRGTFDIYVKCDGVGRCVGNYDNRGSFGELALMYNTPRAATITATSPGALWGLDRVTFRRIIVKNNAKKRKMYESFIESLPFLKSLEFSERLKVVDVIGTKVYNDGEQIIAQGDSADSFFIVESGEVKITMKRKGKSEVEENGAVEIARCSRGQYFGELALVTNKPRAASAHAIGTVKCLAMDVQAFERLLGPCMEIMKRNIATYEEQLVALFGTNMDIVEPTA
# MsrA conf = bovine MsrA inhibitors, retest, confirmation, biochemical, absorbance, HTS. shares compounds with MsrA inhibitor. actives 41% (n = 2,300). AID 651822, 2012. inhibition, % at 15.5 µM. purified bovine MsrA, absorbance read-out;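 further: coupled to thioredoxin reductase with NADPH and selenocystamine and DMSO as substrate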
# A number is an active result; - = inactive; . = no result given. Unless noted, no stated cut-off is given here; in the data, active means inhibition above about 4.5%; inactive means the rest.
SMILES,bovine MsrA act,MsrA inhibitor,PKA-R1A activ,PKA-R2B activ,MsrA conf
COC(=O)N/N=C/c1c[nH]c2ccccc12,-,-,-,-,.
CN1c2ccsc2/C(=N/Nc2ccccc2)CS1(=O)=O,-,5.3,-,-,-
O=C(COC(=O)c1cc(-c2cccs2)nc2ccccc12)NCc1ccco1,-,-,-,-,.
C/C(=N\NC(N)=O)c1ccc(-n2ccnc2)cc1,-,-,-,-,.
CC1(C)CCc2cc(-c3ccnc(=S)[nH]3)ccc2O1,-,-,-,-,.
COc1ccc(C(=O)N=c2sccn2C)cc1,-,5.8,-,-,-
Cc1c(NC(=O)c2ccc(NS(=O)(=O)c3ccccc3)cc2)c(=O)n(-c2ccccc2)n1C,-,-,-,-,.
COc1ccc(-c2cc3nc(C)c(CCC(=O)NCc4ccco4)c(C)n3n2)c(OC)c1,-,-,-,-,.
COc1cc(/C=C2/C(C)=C(C#N)c3nc(N)c(C#N)c(C)c32)ccc1OCC(=O)O,.,5.0,.,.,-
Cc1oc2c(C)c3oc(=O)c(CC(=O)N[C@@H](CCCNC(N)=O)C(=O)O)c(C)c3cc2c1C,-,4.9,-,-,-
C#CCn1c(=NC(=O)c2ccc(S(=O)(=O)N3CCCc4ccccc43)cc2)sc2cc(S(N)(=O)=O)ccc21,-,5.3,-,-,-
CCOC(=O)c1ccc2c(c1)n(CC)c(C)[n+]2CC,-,-,-,-,.
COc1ccc(/C(O)=C2/C(=O)C(=O)N(CCCN3CCOCC3)C2c2ccc(Cl)cc2)cc1 (centres undefined),-,6.8,-,-,-
O=C(Nc1ccc(-c2cccc(F)c2)cc1)C1CCCN(Cc2ccccn2)C1 (centres undefined),-,-,-,-,.
COc1cc2sc(-c3ccc(S(C)(=O)=O)cc3)c(C(=O)NCCCCO)c2cc1OC,-,5.5,-,-,-
CC(C)n1cc(/C=N/Nc2ccc(C(=O)O)cc2)c2ccccc21,-,5.5,-,-,-
CN(C)c1ccc(/C=N/NC(=O)Cn2nnc3ccccc32)cc1,-,5.1,-,-,4.7
NC(=O)c1ccccc1OCC(=O)N1CCCC1c1ccc2c(c1)OCCCO2 (centres undefined),-,-,-,-,.
CC/C(=C/c1sc2ccc(C)cc2[n+]1CCCS(=O)(=O)[O-])SC,.,4.8,.,.,-
COc1cc(-c2nnc(-c3cccs3)o2)cc(OC)c1OC,-,-,-,-,.
Cc1ccccc1CN1C(=O)CN(S(C)(=O)=O)CC1(C)C(=O)NC(C)C (centres undefined),.,-,.,.,.
O=C(NCCc1c[nH]c2ccccc12)OCCSS(=O)(=O)O,-,11.6,-,-,-
O=C(N/N=C/c1ccc2nccnc2c1)c1ccccc1O,.,-,.,.,.
O=c1cc(-c2ccco2)oc2ccccc12,-,-,-,-,.
COc1cc(NC(=O)/C=C/c2ccccc2)c(C(=O)O)cc1OC,-,4.7,-,-,-
SMILES,bovine MsrA act,MsrA inhibitor,PKA-R1A activ,PKA-R2B activ,MsrA conf
c1csc(-c2nnc(-c3ccc(N4CCOCC4)cc3)o2)c1,-,5.2,-,-,-
O=C(O)/C(=C\c1ccc(-c2ccc(F)cc2)o1)c1ccccc1,-,4.7,-,-,-
COc1ccc(NC2=CC(=O)CC(C)(C)C2)cc1,-,-,-,-,.
CSc1ccc(/C=N/NC(=O)c2ccccc2Cl)cc1,-,5.8,-,-,-
O=C(OCC(=O)c1ccc[nH]1)c1ccc([N+](=O)[O-])cc1,-,-,-,-,.
O=C(NCCN1CCOCC1)c1cc(-c2ccc(F)cc2)nc2ccccc12,-,-,-,-,.
Cc1cc(/C=C(\C#N)C(=O)O)c(C)n1-c1ccc(Br)cc1,-,7.4,-,-,4.8
O=C(O)c1cccc2c1C(=O)c1cc([N+](=O)[O-])cc([N+](=O)[O-])c1-2,-,5.6,-,-,-
CC(O)(CS(=O)(=O)Cc1ccccc1)C(=O)Nc1ccc(C(F)(F)F)cc1 (centres undefined),-,-,-,-,.
NC(=S)N/N=C/c1c[nH]c2ccccc12,-,6.5,-,-,-
CN(N=Cc1ccc(N(C)C)cc1)C(=O)c1ccccc1N,.,5.3,.,.,-
O=S1(=O)N=C(N(CCO)/N=C/c2ccc(Cl)cc2)c2ccccc21,-,-,-,-,.
Cc1[nH]c2ccccc2c1/C=N/NC(=O)c1cccc(F)c1,-,4.8,-,-,-
CC(=O)N1c2ccccc2NC2=C(C(=O)CCC2)C1c1ccco1 (centres undefined),-,4.9,-,-,-
CC(C)c1ccc2[nH]c3c(c2c1)CCC/C3=N\NC(=O)c1ccncc1,-,-,-,-,.
Cc1ccc(Cn2cc(CN(C)C3CN(Cc4cn(Cc5ccc(C)cc5)nn4)S(=O)(=O)C3)nn2)cc1 (centres undefined),-,-,.,.,.
COCCN(C(=O)c1ccc(-c2ccc([N+](=O)[O-])cc2)o1)c1c(N)n(CC(C)C)c(=O)[nH]c1=O,-,4.7,-,-,4.6
COCCCNC(=O)CCn1c(=O)c2ccccc2n(Cc2cccc([N+](=O)[O-])c2)c1=O,-,-,-,-,.
CCOC(=O)C1=C(C(=O)OCC)c2ccc(OC)c(OC)c2C1,-,-,-,-,.
COC(=O)C1=C(C)NC(=S)NC1c1cccc(OC)c1 (centres undefined),.,-,.,.,.
O=C1c2ccc3c4c(ccc(c24)C(=O)N1c1cccc(O)c1)C(=O)N(c1cccc(O)c1)C3=O,-,9.5,-,-,7.1
CCOC(=O)/C(C#N)=C/Nc1ccccc1OC,-,12,-,-,12
COc1ccc(C2=CC(=O)CC(C)(C)C2)cc1OC,-,4.8,-,-,-
CC(=O)Oc1cccc(C2C3=C(CC(C)(C)CC3=O)Nc3ccccc3N2C(C)=O)c1 (centres undefined),-,-,-,-,.
CCOC(=O)c1c(C)[nH]c(C)c1S(=O)(=O)NC(CC)CN1CCOCC1 (centres undefined),-,-,-,-,.
O=C(CNC(=O)c1ccco1)N=Nc1c(O)[nH]c2ccc([N+](=O)[O-])cc12,-,5.8,-,-,-
F[B-](F)(F)COCc1ccccc1C#Cc1ccccc1,.,-,.,.,.
COc1cc(/C=N\Nc2nc3ccccc3o2)cc(OC)c1OC,-,5.2,-,-,-
